For 8 compounds, growth results are on record in PubChem BioAssay (NCI).

Structures are written as SMILES. The panel holds about 83,000 compounds, 20% with a hit somewhere; the sample as a whole holds those more often.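 In brief: 96-well plates, 48 h treatment, single concentration, percent growth endpoint.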 Unmarked numbers belong to inactive results. Active and inactive are the calls of the source. How the source made its calls: active means growth percent below 10; inactive means the rest.

Test in all cases: NCI-60 one-dose screen, 48 h (100 = growth as untreated, 0 = no growth, -100 = all killed)
Common to all, as to conditions: 10 µM

The test system of assay [1] is SK-MEL-2 melanoma.
For assay [2], the system named is EKVX NSCLC.
The subject of assay [3] is SN12C renal.
Assay [4] concerns UO-31 renal.
The subject of assay [5] is TK-10 renal.
The test system of assay [6] is ACHN renal.
Assay [7] has as its system CAKI-1 renal.
Assay [8] deals with A498 renal.
The subject of assay [9] is CCRF-CEM leukemia.
Assay [10] concerns MOLT-4 leukemia.
In assay [11] the test system is SR leukemia.
Assay [12] has as its system RPMI-8226 leukemia.
Assay [13] concerns OVCAR-8 ovarian.
For assay [14], the system named is OVCAR-5 ovarian.
Assay [15] concerns OVCAR-4 ovarian.
Assay [16] concerns SK-OV-3 ovarian.
Assay [17] relates to IGROV1 ovarian.
Assay [18] concerns OVCAR-3 ovarian.
Assay [19] deals with HS 578T breast.
In assay [20] the test system is NCI/ADR-RES ovarian.

For `CCOc1ccccc1/C=N\N=C\c1ccccc1O`, the growth was 100% in [1]; 91.5% in [2]; 93.5% in assay [3]; 52% in assay [4]; 121% in [5]; 100% in [6]. Moreover, the growth in assay [7] is 92.9%; in assay [8], 91.2%; in [9], 71.6%; in [10], 72.5%; in [11] it was 80.6%; in [12] it was 100%. Moreover, the growth in assay [13] was 107%; in assay [14], 120%; in assay [15] it was 112%; in assay [16], 95.7%; in assay [17] it was 95.8%; in assay [18], 88.9%. In addition, the growth in [19] was 110%; in assay [20], 99.9%.
As for `COc1ccc2c(c1)C(=O)/C(=C/c1cccc(OCC(=O)c3ccc([N+](=O)[O-])cc3)c1)CO2`, the growth in [1] was -47.3% (active); in assay [2] it was 75.6%; in [3], 65.6%; in assay [4], -68% (active); in assay [5], 3.16% (active); in assay [6], 51.8%. Further, the growth was 16.3% in assay [7]; 79.5% in assay [8]; -11.8% (active) in [9]; -38% (active) in assay [10]; -64.1% (active) in assay [11]; -50.5% (active) in assay [12]. Also, the growth was 2.15% (active) in [13]; 57.3% in assay [14]; 74% in assay [15]; 90.7% in [16]; 58.4% in assay [18]; -26.8% (active) in assay [19]. For the same compound, the growth in [20] was -29.2% (active).
On to `CCOC(=O)C1=CSC2=NC3=C(CCC/C3=C\c3cc(OC)c(OC)c(OC)c3)C(c3cc(OC)c(OC)c(OC)c3)N12` (stereo not drawn), for which the growth in assay [1] was 106%; in assay [2], 95.1%; in [3], 54.4%; in assay [4], 69.9%; in [5] it was 84.7%; in [6], 45.9%. Besides, the growth was 66.3% in assay [7]; 78.4% in assay [8]; 16.8% in [9]; 52.7% in assay [10]; 31.2% in assay [11]; 22.4% in [12]. In addition, the growth was 13.5% in [13]; 75.7% in [14]; 72.3% in assay [15]; 102% in [16]; 89.7% in [17]; 57.1% in assay [18]. Besides, the growth in assay [19] was 46.8%; in assay [20] it was 3.63% (active).
As to `OCC1OC(n2ccc3c(NO)ncnc32)C(O)C1O` (stereo not drawn), the growth in [1] is -78.6% (active); in assay [2] it was -15.3% (active); in [3], -27.2% (active); in assay [4], -25% (active); in [5], -15.1% (active); in [6] it was -15.3% (active). Also, the growth is 1.77% (active) in assay [7]; -51.1% (active) in assay [8]; -8.6% (active) in assay [9]; -32.9% (active) in assay [10]; -30.2% (active) in assay [11]; -21.7% (active) in assay [12]. In addition, the growth in [13] was -32.5% (active); in [14], -3.92% (active); in [15] it was -5.14% (active); in assay [16], 1.15% (active); in [17] it was -32.1% (active); in assay [18], -31.7% (active). Further, the growth in assay [19] is -11% (active); in assay [20] it was -53.5% (active).
In the case of `Oc1ccc(/C=N/N=C2c3ccccc3-c3ccccc32)c(O)c1`, the growth was 80.9% in assay [1]; 78.4% in assay [2]; 56.1% in assay [3]; 56.1% in assay [4]; 108% in assay [5]; 70.1% in assay [6]. Further, the growth in [7] is 66.8%; in assay [8], 95.6%; in [9], 60.4%; in assay [10], 77.9%; in [11], 54%; in [12], 72.8%. For the same compound, the growth in assay [13] is 84.5%; in [14], 77.1%; in assay [15] it was 60.4%; in [16], 84.7%; in assay [17] it was 71.2%; in assay [18], 83.5%. Further, the figures for the growth in assay [19] and in [20] were 93.7% and 72.9%, respectively.
On to `COc1cc2c(cc1OC)C(C(CCCCCC(CCC(C)C)C1NCCc3cc(OC)c(OC)cc31)CCC(C)C)NCC2` (stereo not drawn), for which the growth is -91.9% (active) in assay [1]; -74.4% (active) in assay [2]; -85.5% (active) in assay [3]; -96.3% (active) in [4]; -97.2% (active) in assay [5]; -100% (active) in assay [6]. Moreover, the growth in assay [7] was -84.7% (active); in assay [8] it was -59.6% (active); in assay [9], -74.3% (active); in assay [10], 2.91% (active); in assay [11], 12.1%; in assay [12], -57.1% (active). Moreover, the growth in [13] was -89.3% (active); in assay [14] it was -100% (active); in assay [15], -100% (active); in assay [16] it was -99.5% (active); in assay [18], -99.9% (active); in [19], -41% (active). In assay [20], the growth was -95.9% (active).
`O=C(N/N=C/c1ccc([N+](=O)[O-])cc1)c1ccccc1Nc1cccc(C(F)(F)F)c1`: the growth in assay [1] was 80.9%; in assay [2] it was 92.4%; in [3] it was 99.5%; in assay [4], 78.4%; in assay [5] it was 173%; in assay [6] it was 91%. The growth in [7] is 76.9%; in assay [8], -6.91% (active); in assay [9], 91.9%; in assay [10], 109%; in assay [11] it was 104%; in assay [12], 90.4%. In addition, the growth is 95.8% in assay [13]; 98.6% in assay [14]; 98.2% in [15]; 103% in assay [16]; 67.3% in assay [17]; 103% in assay [18]. The growth in [19] is 7.5% (active); in assay [20], 91.4%.
On to `O=C1/C=C/[C@@H](O)[C@@H]2C[C@@H](O)C[C@H]2/C=C/CCC[C@H](C(F)(F)F)O1`, for which the growth in assay [1] is -18.3% (active); in [2], 10.3%; in assay [3], 4.4% (active); in assay [4] it was -6.75% (active); in [5], -21% (active); in assay [6] it was 3.63% (active). In addition, the growth in assay [7] is 4.59% (active); in assay [8] it was -18.2% (active); in assay [9], 1.24% (active); in assay [10], -0.315% (active); in assay [11], -5.34% (active); in assay [12] it was -23.8% (active). Also, the growth in [13] was 2.07% (active); in [14], 16.2%; in assay [15], 28.5%; in [16], 57.8%; in assay [17], 19.4%; in [18], -28% (active). Also, the results for the growth in [19] and in [20] were 38.5% and -9.43% (active), respectively.
